“And” between values parts separate entries of the source, which are not always exact repeats. Equal values may be shown once. Compounds without any hit were thinned out: in the full panel of roughly 83,000, 20% have a hit.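 The test compound was applied at a single concentration to cells in 96-well plates for 48 hours, and percent growth was recorded.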 The source made the active and inactive calls. The calls were made as follows: active = growth percent below 10; inactive = the rest.
What follows are molecules tested on MDA-MB-468 breast (assay: NCI-60 one-dose screen, 48 h (100 = growth as untreated, 0 = no growth, -100 = all killed)). Conditions: 10 µM unless noted.
In the case of `O=[N+]([O-])c1ccc(-c2ncc(-c3ccc(Br)cc3)o2)cc1`, the growth is reported as 102% (inactive).
With `O=C(NCc1ccco1)Nc1c(Cl)cc(Cl)cc1Cl` the growth was 87.8% (inactive).
`COc1ccc2c(c1)CCCC21C(=O)Nc2c(Cl)cccc21` (stereo not given) was tested, and the growth was 109% (inactive).
In the case of `CCOC(=O)C#Cc1c(CC(=O)OCC)nnn1[C@H]1O[C@@H](CO)[C@@H]2OC(C)(C)O[C@@H]21`, the growth is reported as 10.6% (inactive).
`CC(=O)c1cc2c(N)c(C(=O)Nc3ccccc3)sc2nc1C` was tested, and the growth was 24.3% (inactive).
With `CC1=C(Cl)C(=O)c2cc(C)ccc2C1=O` the growth was 95.2% (inactive).
With `CCSCC1CC(O)(c2ccccc2)C(c2ccccc2)C(c2ccc(F)cc2)O1` (stereo not given) the growth was -18% (active).
`COc1ccc(/C=C2\CCCC3=C2N=C2SC=NN2C3c2ccc(OC)c(OC)c2)cc1OC` (stereo not given) was tested, and the growth was 14.5% (inactive).
For `COc1ccc2sc3c(NCCO)nc4ccccc4c3c(=O)c2c1`, the growth was 109% (inactive).
`CCOc1nc(-c2ccccc2)cc2c(O)c(-c3nnco3)[nH]c(=O)c12` was tested, and the growth was 16.6% (inactive).
For `COc1cc(C2C(C#N)=C(N)OC3=C2C(=O)c2ccccc2C3=O)cc(OC)c1OC` (stereo not given), the growth was 42.4% (inactive).
For `COc1cccc(/C=N/N=C(N)N)c1`, the growth was 90% (inactive).
In the case of `N=C(N)c1ccc(-c2ccc(-c3ccc(Cl)cc3Cl)s2)nc1`, the growth is reported as -13.7% (active).
For `Nc1ccc(-c2ccc(N)c(Br)c2)cc1Br`, the growth was 19.8% (inactive).
With `CC(C)n1nc(C#Cc2cccc(O)c2)c2c(N)ncnc21` the growth was -44.2% (active).
For `O=C(O)c1cccc(Br)c1`, the growth was 104% (inactive) and 101% (inactive).
In the case of `Cc1cc(C)c2c(Nc3ncnc4c3sc3nc(C)cc(C)c34)n[nH]c2n1`, the growth is reported as 92.2% (inactive).
`O=C(Nc1cccc(NC(=O)C2CCCCC2)c1)c1ccccn1` was tested, and the growth was 116% (inactive).
For `COc1ccc(-c2nc(SCCC(C)C)nc(Nc3ccc(F)c(Cl)c3)c2C#N)cc1`, the growth was 71.5% (inactive).
With `COc1ccc(/C=C\C(=O)/C=C/c2ccc(OC)cc2)cc1` the growth was 18.7% (inactive).
`CSc1ccc2c(c1)c(CCN)c(C)n2Cc1ccc(Cl)c(Cl)c1` was tested, and the growth was -67.1% (active).
With `CCCC(F)C(=O)O` (stereo not given) the growth was 108% (inactive).
For `Cc1ccc(C(=O)N/N=C/c2ccc3c(c2)OCO3)cc1`, the growth was 101% (inactive).
For `NC(N)=Nc1ccc(Oc2ccc(Nc3ccc(Cl)c(C(F)(F)F)c3)cc2)cc1`, the growth was 22.2% (inactive).
In the case of `CC(=O)O[C@@H]1CCN2C(=O)N(C)c3ccccc3[C@@H]2C1`, the growth is reported as 126% (inactive).

— PubChem BioAssay (NCI)
